# Structures can show the parent of a compound that is named as a salt.
# System: Danio rerio larvae (5 dpf)
# Test: combined optomotor response (time in upper well half, down vs up moving lines, periods 7-14) minus DMSO control (percentage points); higher = stronger optomotor response than DMSO larvae
# Details: 10 µM; exposure time: 3 h pre-incubation + 3 h imaging
row,SMILES,combined optomotor response
1,CN1CC(=O)N2[C@H](c3ccc4c(c3)OCO4)c3[nH]c4ccccc4c3C[C@@H]2C1=O [Tadalafil],-1.2
2,O=C(O)c1cc(/N=N/c2ccc(S(=O)(=O)Nc3ccccn3)cc2)ccc1O [Sulfasalazine],1.33
3,COc1cccc2c1C(=O)c1c(O)c3c(c(O)c1C2=O)C[C@@](O)(C(=O)CO)C[C@@H]3O[C@H]1C[C@H](N)[C@H](O)[C@H](C)O1 [Doxorubicin hydrochloride],-1.96
4,CC(C)n1c(/C=C/C(O)CC(O)CC(=O)O)c(-c2ccc(F)cc2)c2ccccc21 (stereo not drawn) [Fluvastatin sodium],-0.348
5,O=C(NCC1CCCCN1)c1cc(OCC(F)(F)F)ccc1OCC(F)(F)F (stereo not drawn) [Flecainide acetate],2.85
6,Cn1cnc([N+](=O)[O-])c1Sc1ncnc2[nH]cnc12 [Azathioprine],2.29
7,CCN(CC)CCNC(=O)c1c(C)[nH]c(/C=C2\C(=O)Nc3ccc(F)cc32)c1C [Sunitinib malate],2.67
8,CS(=O)(=O)CCNCc1ccc(-c2ccc3ncnc(Nc4ccc(OCc5cccc(F)c5)c(Cl)c4)c3c2)o1 [Lapatinib],-2.06
9,CCN(Cc1ccncc1)C(=O)C(CO)c1ccccc1 (stereo not drawn) [Tropicamide],0.19
10,Cc1cccc(C)c1OCC(C)N (stereo not drawn) [Mexiletine hydrochloride],2.6
11,O=C(O[C@@H]1C[C@@H]2C[C@H]3C[C@H](C1)N2CC3=O)c1c[nH]c2ccccc12 [Dolasetron mesylate],-2.11
12,Cc1ccsc1C(=CCCN1CCC[C@@H](C(=O)O)C1)c1sccc1C [Tiagabine hydrochloride],8.29
13,OCCOCCN1CCN(C2=Nc3ccccc3Sc3ccccc32)CC1 [Quetiapine hemifumarate],8.62
14,CCc1ccc(CCOc2ccc(CC3SC(=O)NC3=O)cc2)nc1 (stereo not drawn) [Pioglitazone hydrochloride],-1.77
15,CCCCCCCCc1ccc(CCC(N)(CO)CO)cc1,-4.85
16,Cc1cc(C2CCCCC2)n(O)c(=O)c1 [Ciclopirox],5.45
17,CCCCc1nc(Cl)c(CO)n1Cc1ccc(-c2ccccc2-c2nnn[nH]2)cc1 [Losartan potassium],-0.522

row,SMILES,combined optomotor response
1,CC(=O)O[C@H]1C(=O)[C@@]2(C)[C@H]([C@H](OC(=O)c3ccccc3)[C@]3(O)C[C@H](OC(=O)[C@H](O)[C@@H](NC(=O)c4ccccc4)c4ccccc4)C(C)=C1C3(C)C)[C@]1(OC(C)=O)CO[C@@H]1C[C@@H]2O [Taxol],-0.695
2,NS(=O)(=O)Cc1noc2ccccc12 [Zonisamide],7
3,COc1ccccc1OCCNCC(O)COc1cccc2[nH]c3ccccc3c12 (stereo not drawn) [Carvedilol],-1.8
4,CC#C[C@]1(O)CC[C@H]2[C@@H]3CCC4=CC(=O)CCC4=C3[C@@H](c3ccc(N(C)C)cc3)C[C@@]21C [Mifepristone],8.07
5,OC(CNCC(O)C1CCc2cc(F)ccc2O1)C1CCc2cc(F)ccc2O1 (stereo not drawn) [Nebivolol hydrochloride],-9.95
6,COc1ccc(-c2ccc3cc(C(=O)O)ccc3c2)cc1C12CC3CC(CC(C3)C1)C2 [Adapalene],0.129
7,COc1c(C)c2c(c(O)c1C/C=C(\C)CCC(=O)OCCN1CCOCC1)C(=O)OC2 [Mycophenolate mofetil],12.9
8,CC1CNc2c(cccc2S(=O)(=O)N[C@@H](CCCNC(=N)N)C(=O)N2CC[C@@H](C)C[C@@H]2C(=O)O)C1 (stereo partly drawn) [Argatroban],3.86
9,CN1CCN(CCCN2c3ccccc3Sc3ccc(Cl)cc32)CC1 [Prochlorperazine dimaleate],6.24
10,Nc1nc(Cl)nc2c1ncn2[C@@H]1O[C@H](CO)[C@@H](O)[C@@H]1F [Clofarabine],4.66
11,CN(C)CCC[C@@]1(c2ccc(F)cc2)OCc2cc(C#N)ccc21 [Escitalopram oxalate],-0.7
12,CC(C)c1nc(CN(C)C(=O)N[C@H](C(=O)N[C@@H](Cc2ccccc2)C[C@H](O)[C@H](Cc2ccccc2)NC(=O)OCc2cncs2)C(C)C)cs1 [Ritonavir],3.14
13,CC(C)(C)NC(=O)[C@@H]1C[C@@H]2CCCC[C@@H]2CN1C[C@@H](O)[C@H](Cc1ccccc1)NC(=O)[C@H](CC(N)=O)NC(=O)c1ccc2ccccc2n1 [Saquinavir mesylate],-2.96
14,CC(C)N(CCCCOCC(=O)NS(C)(=O)=O)c1cnc(-c2ccccc2)c(-c2ccccc2)n1 [Selexipag],4.06
15,Cc1nnc(C(C)C)n1C1C[C@H]2CC[C@@H](C1)N2CC[C@H](NC(=O)C1CCC(F)(F)CC1)c1ccccc1 (stereo in doubt) [Maraviroc],0.791
16,CN(C)CC/C=C1/c2ccccc2COc2ccc(CC(=O)O)cc21 [Olopatadine hydrochloride],8.84

# Source: the supplement of paper PMC9950053
